PubChem BioAssay (EPA / NIEHS)
Active and inactive are the calls of the source. How the source made its calls: active means hit-call score of the fitted dose curve at least 0.9, where 1 is the maximum; inactive means score below 0.9.

Tests used:
Settings in all cases: mRNA level, 48 h; actives raise or lower the signal
[1] = read-out: Cytochrome P450 3A4 (Homo sapiens) (UniProt P08684); assay: LTEA_HepaRG_CYP3A4: Life Technologies and Expression Analysis (LTEA) Assay for CYP3A4 using HepaRG (AID 2283487)
How it was run: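 CYP3A4 transcript measured by TaqMan qRT-PCR and normalized to three housekeeping genes after 48 h chemical exposure of human HepaRG cells. Top concentration 100 uM, half-log steps, 0.5% DMSO vehicle; gain or loss fitted against DMSO baseline.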

[2] = read-out: DNA damage-inducible transcript 3 (DDIT3), DDIT3 (gene 1649); assay: LTEA_HepaRG_DDIT3: Life Technologies and Expression Analysis (LTEA) Assay for DNA damage-inducible transcript 3 (DDIT3) using HepaRG (AID 2283488)
How it was run: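 DDIT3 transcript was quantified by qRT-PCR with ACTB/GAPDH/POLR2A normalization after 48 h chemical treatment of differentiated HepaRG cells in 0.5% DMSO. Dosing was eight-point, half-log, top 100 uM, duplicate wells. Curves fitted bidirectionally versus DMSO.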

[3] = read-out: Pro-epidermal growth factor (Homo sapiens) (UniProt P01133); assay: LTEA_HepaRG_EGF: Life Technologies and Expression Analysis (LTEA) Assay for Epidermal growth factor (EGF) using HepaRG (AID 2283489)
How it was run: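 HepaRG, 48 h dosing, 100 uM top, half-log x8, 0.5% DMSO. Readout: TaqMan qRT-PCR (Fluidigm array), housekeeping-normalized. Gain or loss of signal fit vs DMSO.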

[4] = read-out: Early growth response protein 1 (EGR1) transcription factor, EGR1 (gene 1958); assay: LTEA_HepaRG_EGR1: Life Technologies and Expression Analysis (LTEA) Assay for Early growth response protein 1 (EGR1) transcription factor using HepaRG (AID 2283490)
How it was run: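 EGR1 transcript levels quantified by qRT-PCR (Fluidigm arrays) against three housekeeping genes after 48 h chemical exposure of HepaRG cells. Eight-point half-log series topping at 100 uM, 0.5% DMSO vehicle, analyzed for gain or loss.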

[5] = read-out: Ezrin (EZR), EZR (gene 7430); assay: LTEA_HepaRG_EZR: Life Technologies and Expression Analysis (LTEA) Assay for Ezrin (EZR) using HepaRG (AID 2283491)
How it was run: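 HepaRG, 48 h chemical exposure, 8-pt half-log series from 100 uM, 0.5% DMSO vehicle, duplicates. Read-out: EZR mRNA by TaqMan qRT-PCR (Fluidigm array), housekeeping-normalized; bidirectional curve fit vs DMSO baseline.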

[6] = read-out: Cytochrome P450 3A7 (Homo sapiens) (UniProt P24462); assay: LTEA_HepaRG_CYP3A7: Life Technologies and Expression Analysis (LTEA) Assay for CYP3A7 using HepaRG (AID 2283492)
How it was run: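 Human HepaRG liver cells, 48 h post-plating, switched to serum-free induction medium and exposed in duplicate for 48 h. Dosing: 100 uM top, half-log dilutions, 8 points, 0.5% DMSO vehicle. Read-out: CYP3A7 mRNA, gain or loss fitted against DMSO baseline.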

[7] = read-out: Fatty Acid-Binding Protein 1 (FABP1), FABP1 (gene 2168); assay: LTEA_HepaRG_FABP1: Life Technologies and Expression Analysis (LTEA) Assay for Fatty Acid-Binding Protein 1 (FABP1) using HepaRG (AID 2283494)
How it was run: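 FABP1 expression by TaqMan qRT-PCR, normalised to three housekeeping genes, in HepaRG cells after 48 h chemical treatment. Eight-point half-log series topping at 100 uM in 0.5% DMSO, duplicates; gain or loss fitted relative to vehicle.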

[8] = read-out: Cytochrome P450 4A22 (Homo sapiens) (UniProt Q5TCH4); assay: LTEA_HepaRG_CYP4A22: Life Technologies and Expression Analysis (LTEA) Assay for Cytochrome P450 4A22 (CYP4A22) using HepaRG (AID 2283495)
How it was run: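 Readout is CYP4A22 transcript induction or loss, quantified by qRT-PCR and normalized to ACTB, GAPDH and POLR2A. Human HepaRG cells receive test chemicals for 48 h at eight half-log concentrations from 100 uM in 0.5% DMSO.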

[9] = read-out: Cytochrome P450 7A1 (Homo sapiens) (UniProt P22680); assay: LTEA_HepaRG_CYP7A1: Life Technologies and Expression Analysis (LTEA) Assay for Cytochrome P450 7A1 (CYP7A1) using HepaRG (AID 2283496)
How it was run: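 HepaRG, 48 h exposure, 8-pt half-log series from 100 uM, 0.5% DMSO vehicle, duplicates. Readout: TaqMan qRT-PCR mRNA vs three housekeeping genes; bidirectional curve fit against DMSO baseline.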

[10] = read-out: CYP3A5 (gene 1577); assay: LTEA_HepaRG_CYP3A5: Life Technologies and Expression Analysis (LTEA) Assay for CYP3A5 using HepaRG (AID 2283493)
How it was run: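 mRNA levels were quantified by qRT-PCR on Fluidigm arrays and normalized to three housekeeping genes. Differentiated HepaRG cells received 48 h exposure (top 100 uM, half-log steps, 0.5% DMSO vehicle, duplicate); bidirectional fitting versus DMSO.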

Measured: AC50

Sequence of Cytochrome P450 3A4 (Homo sapiens) (P08684 whole entry, looked up): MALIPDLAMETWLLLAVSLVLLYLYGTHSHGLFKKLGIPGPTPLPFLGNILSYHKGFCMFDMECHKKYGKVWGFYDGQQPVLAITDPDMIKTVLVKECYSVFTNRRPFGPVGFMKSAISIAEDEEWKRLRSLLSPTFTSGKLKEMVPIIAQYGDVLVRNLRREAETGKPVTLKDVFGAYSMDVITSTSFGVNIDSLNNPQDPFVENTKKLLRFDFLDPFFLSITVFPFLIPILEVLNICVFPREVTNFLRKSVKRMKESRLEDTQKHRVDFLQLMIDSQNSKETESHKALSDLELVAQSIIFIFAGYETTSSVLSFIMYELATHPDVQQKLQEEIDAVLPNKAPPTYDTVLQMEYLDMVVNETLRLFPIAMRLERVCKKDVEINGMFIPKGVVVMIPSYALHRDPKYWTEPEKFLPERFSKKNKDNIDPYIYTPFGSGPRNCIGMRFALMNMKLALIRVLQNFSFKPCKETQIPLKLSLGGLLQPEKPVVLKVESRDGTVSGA
Sequence of Cytochrome P450 3A7 (Homo sapiens) (P24462 whole entry, looked up): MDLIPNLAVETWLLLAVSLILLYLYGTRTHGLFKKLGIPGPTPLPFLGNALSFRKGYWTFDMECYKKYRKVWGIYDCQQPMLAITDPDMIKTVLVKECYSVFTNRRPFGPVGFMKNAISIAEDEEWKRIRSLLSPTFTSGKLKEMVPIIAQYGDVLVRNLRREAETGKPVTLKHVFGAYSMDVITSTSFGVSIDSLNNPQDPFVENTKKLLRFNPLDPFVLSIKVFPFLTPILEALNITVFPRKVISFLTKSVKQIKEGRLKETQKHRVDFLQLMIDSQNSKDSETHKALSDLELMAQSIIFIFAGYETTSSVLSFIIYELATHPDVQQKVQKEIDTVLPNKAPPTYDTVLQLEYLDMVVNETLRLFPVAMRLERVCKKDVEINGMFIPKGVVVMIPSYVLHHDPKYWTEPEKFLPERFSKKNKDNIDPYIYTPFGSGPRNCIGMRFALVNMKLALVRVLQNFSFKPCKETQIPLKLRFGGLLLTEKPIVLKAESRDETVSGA

CCCCCCCCCCO
not listed: [10]
inactive: all other assays above

O=C(OCCCCCOC(=O)c1ccccc1)c1ccccc1
active: [2] 1.38 µM | [3] 2.17 µM | [6] 2.31 µM | [8] 2.98 µM
not listed: [10]
inactive: all other assays above

COc1cc(S(=O)(=O)O)c(C)cc1N=Nc1c(O)ccc2cc(S(=O)(=O)O)ccc12
inactive: all assays above

COCCOC[C@H](CC1(C(=O)NC2CCC(C(=O)O)CC2)CCCC1)C(=O)Oc1ccc2c(c1)CCC2 (some centres not stated)
inactive: all assays above

Cc1ccc(C(C)C)c(O)c1
inactive: all assays above

CCCCCC(=O)O
inactive: all assays above

C[C@]12C=CC(=O)C=C1CC[C@@H]1[C@@H]2C(=O)C[C@@]2(C)[C@H]1CC[C@]2(O)C(=O)CO
inactive: [2] | [3] | [4] | [5] | [7]

NCC1(Cc2noc(=O)[nH]2)CCCCC1
not listed: [10]
inactive: all other assays above

CC(C)(C)c1cc(O)c(C(C)(C)C)cc1O
active: [2] 50 µM | [4] 50 µM | [7] 94.3 µM
inactive: [3] | [5]

O=c1c(O)c(-c2ccc(O)c(O)c2)oc2cc(O)cc(O)c12
not listed: [6] | [10]
inactive: all other assays above

O=C(O)Cc1ccccc1Nc1c(Cl)cccc1Cl
active: [8] 9.92 µM | [9] 1.24 µM
not listed: [1] | [10]
inactive: all other assays above

COc1ccc(C)cc1N
not listed: [10]
inactive: all other assays above
